Measured values reported in PubChem BioAssay (NCI).
Where “and” joins values, the source holds several entries; their conditions need not be identical. Identical values can stand only once. This is part of a sample that, as a whole, favours compounds with a hit. Of some 79,000 tested, about 15% had one in any assay. Unmarked numbers belong to inactive results. Calls of active or inactive are those of the source. No stated cut-off is given here; in the data, active means growth inhibition above about 70%; inactive means the rest. Where a SMILES comes first, the peptide text is derived from it. The star is where a group is joined. Cbz = O=C(OCc1ccccc1)*; Boc = CC(C)(C)OC(=O)*; tBu = CC(C)(C)*

Key:
[1] = NCI Yeast Anticancer Drug Screen. Data for the rad50 strain (AID 155);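 further: 0% = growth of vehicle-only cultures of the same strain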; details: S. cerevisiae rad50 strain growth inhibition, hits give high values; at 50.0 µM unless noted
Summary of the method: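 Inhibition values express reduced yeast growth in compound-treated cultures relative to vehicle-treated controls.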

[2] = NCI Yeast Anticancer Drug Screen. Data for the mec2-1 strain (AID 157); details: S. cerevisiae mec2-1 strain, hits give high values; at 50.0 µM unless noted
Summary of the method: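 Compounds were applied to mec2-1 yeast cells. Their growth was then compared with that of vehicle-treated cultures to give growth inhibition.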

[3] = NCI Yeast Anticancer Drug Screen. Data for the sgs1 mgt1 strain (AID 161);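 further: 0% = growth of cultures given vehicle only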; details: S. cerevisiae sgs1 mgt1 strain, hits give high values; at 50.0 µM unless noted
Summary of the method: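 Growth of a repair-deficient yeast mutant was monitored after compound treatment and expressed as inhibition relative to vehicle-treated cultures.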

[4] = NCI Yeast Anticancer Drug Screen. Data for the cln2 rad14 strain (AID 165);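 further: 0% = growth equal to vehicle treated cultures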; details: S. cerevisiae cln2 rad14 strain, hits give high values; at 50.0 µM unless noted
Summary of the method: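 Strain: cln2 rad14 yeast, altered in cell cycle control and DNA damage repair. Read-out: growth inhibition vs vehicle.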

[5] = NCI Yeast Anticancer Drug Screen. Data for the bub3 strain (AID 167); details: S. cerevisiae bub3 mutant strain, hits give high values; at 50.0 µM unless noted
Summary of the method: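 Steps: expose the mutant yeast strain to compound; grow alongside vehicle-treated cultures; measure growth; express inhibition against the vehicle cultures.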

[6] = NCI Yeast Anticancer Drug Screen. Data for the mlh1 rad18 strain (AID 175); details: S. cerevisiae mlh1 rad18 strain growth inhibition, hits give high values; at 50.0 µM unless noted
Summary of the method: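 A repair-deficient yeast strain is exposed to test compound, and growth is scored relative to vehicle-treated controls.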

| Compound | growth inhibition [1] | growth inhibition [2] | growth inhibition [3] | growth inhibition [4] | growth inhibition [5] | growth inhibition [6] |
| --- | --- | --- | --- | --- | --- | --- |
| CCOC(=O)c1nc2ccccc2nc1NCc1cc(OC)c(OC)c(OC)c1 | -14.9% | -11.9% | -10.8% | 5.65% | -7.9% | -29.4% |
| CC(C)(C)OC(=O)/N=C/c1c(O)c2ccccc2oc1=O | -36.5% | -20.5% | -21.8% | 9.75% | -17.4% | -26% |
| Brc1cccc(C=NC23CC4CC(CC(C4)C2)C3)c1 | 13.7% | -13.8% | 12.4% | -52.1% | -13.3% | -4.6% |
| Nc1nc(CCc2ccc(NC(=O)CBr)cc2)c(CCCCc2ccccc2)c(=O)[nH]1 | 16.4% | 1.85% | 25.8% | 24.2% | 3.75% | 16.2% |
| CCCCC(Sc1nn(C2OC(COC(=O)c3ccccc3)C(OC(=O)c3ccccc3)C2OC(=O)c2ccccc2)c(=O)[nH]c1=O)C(=O)OCC (stereo not drawn) | -1.45% | -10.6% | -21.4% | -33.4% | -4.7% | 7.45% |
| COC(=O)C(CCSc1ccccc1)C(=O)OC | 0.85% | -4.45% | 20.1% | 12.1% | 28.2% | -3.1% |
| O=[n+]1c2c(n([O-])c3ccccc31)CCCCCCCCCC2 | -52.6% | -1.95% | 7.15% | -35.2% | 0.95% | 7.9% |
| CCN(CC)c1ccc(/C=C(\C)c2nc3ccc(C)cc3[nH]2)cc1 | -5.25% | -10.7% | 8.1% | 1.8% | -9.3% | 3.45% |
| CCCCC(CC)OC(=O)c1ccccc1C (stereo not drawn) | -8.05% | -4.55% | 0.5% | -30.9% | -1.4% | -23.8% |
| COC1CC(n2ccc(=O)[nH]c2=O)OC1CO (stereo not drawn) | -8.25% | -10.6% | 2.65% | 28.1% | -25.6% | 6.4% |
| Nn1c(-c2ccccc2)nc2ccc(Br)cc2c1=O | 0.95% | 7.55% | 18.5% | 24.8% | 7.95% | 43.5% |
| CCN(CC)CCOC(=O)c1cc2ccccc2s1 | 23.2% | 8.85% | 13.1% | 2.85% | -1.35% | 10.4% |
| CN(C)C(CCC(=O)NC(C)(C)C)CC(=O)NC(C)(C)C (stereo not drawn) | 0.2% | 5% | 11.7% | -2.35% | 6.95% | -8.65% |
| C=C(c1c(C)cccc1OC(C)=O)c1c(C)cccc1OC(C)=O | -8.8% | -10.6% | -0.6% | -9.1% | 17.3% | -6.55% |
| O/N=C/c1ccc(O)cc1 | -63.2% | -21.1% | -14.4% | -19.6% | 2.55% | -28.9% |
| CCC(=O)COc1ccc(NC(NC(=O)C(C(F)(F)F)C(F)(F)F)(C(F)(F)F)C(F)(F)F)cc1 | 16.2% | -24.8% | 6.5% | 29.2% | -3.3% | -16% |
| CCC(=O)Oc1ccc(C(=O)c2ccc(OC(=O)CC)cc2)cc1 | 5.05% | -24.9% | 13.8% | 11.4% | 8.05% | 4.1% |
| CCCCCCCCC(=O)NCCOC | 10.9% | 2.8% | 5.8% | -20.8% | -2.95% | 10.6% |
| OCCN1CCCCCCC1 | -2% and 0.2% | -6.15% and -3.8% | -4.6% and 0.65% | -0.45% and 5.6% | -6.3% and 10.1% | -7.5% and -0.3% |

| Compound | growth inhibition [1] | growth inhibition [2] | growth inhibition [3] | growth inhibition [4] | growth inhibition [5] | growth inhibition [6] |
| --- | --- | --- | --- | --- | --- | --- |
| CCOC(=O)c1ccc(Cn2c(C)cc(=O)n(Cc3ccc(C(=O)OCC)cc3)c2=O)cc1 | 0.25% | -14.1% | -9.9% | -27.6% | 4.05% | -7.7% |
| O=C(O)COc1ccc([N+](=O)[O-])cc1[N+](=O)[O-] | 20.9% | 14% | 22.4% | 7.95% | 3.95% | 16.6% |
| S=c1nc[nH]c2c1ncn2Cc1ccco1 | 5.85% | -12.9% | -11.3% | 0.55% | -46.2% | 5% |
| Nc1ccccc1S(=O)(=O)Nc1c(N)nc(SCC(=O)O)[nH]c1=O | -15.4% | -21.9% | -10% | -4.2% | -12.9% | 0.65% |
| CCN(CC)CCC1CCCCN1CC(=O)N1c2ccccc2NC(=O)c2ccccc21 (stereo not drawn) | -2.9% | 2% | 8.9% | 8.2% | -0.9% | 0.25% |
| C#CCSC(=S)NNc1ccccc1 | 33.1% | 29.1% | 33.1% | 6.2% | 60.8% | 24.8% |
| COC(=O)c1cc(NC(=O)Nc2cc(C(F)(F)F)ccc2Cl)cc(C(=O)OC)c1 | -24.2% | -32% | -9.65% | -22.9% | -0.55% | -38.2% |
| c1ccc(N=C(Nc2ccccn2)Nc2ccccn2)nc1 | 5.15% | -7.2% | 1.1% | -34% | -14.7% | -25.1% |
| O=S(=O)(c1ccccn1)c1nc2ccccc2s1 | -1.75% | 7.1% | -0.45% | 17.1% | -2.8% | 0.45% |
| O=C1c2c(O)ccc(O)c2C(=O)c2c(NCCNCCO)ccc(NCCNCCO)c21 | 61.9% and 31.9% | 21.6% and -16.4% | 54.2% and -52% | -41.9% and -21.4% | 9.5% and -63.3% | 41% and -16.6% |
| CN(C(=O)CCC1OCCO1)c1cc(N)ccc1OCc1ccccc1 | 15.3% | -0.7% | -7.2% | 4.8% | 19.9% | -18.6% |
| Cc1c([N+](=O)[O-])cc(C(C)(C)C)c(OC(=O)c2ccccc2)c1[N+](=O)[O-] | 41.5% | 24.7% | 41% | 16.3% | 25.4% | 20.4% |
| COc1cc(OC)cc(C(=O)CC(=O)c2cc(OC)cc(OC)c2)c1 | -49.6% | -38.3% | -69% | -7.9% | -33.4% | -26.1% |
| CN[C@@H]1[C@H](O)[C@H](NC)[C@H]2O[C@@]3(O)C(=O)C[C@@H](C)O[C@H]3O[C@@H]2[C@H]1O | 7.35% | -23.1% | -21.9% | 7.45% | -12.6% | -9.1% |
| CC1C(=O)N(c2ccccc2)NC12CCCc1ccccc12 (stereo not drawn) | -15.2% | -7.3% | -34.8% | 16.6% | 25.1% | 27.6% |
| CC(C)N(C(=O)C12C3C4C1C1C2C3C41C(=O)N(C(C)C)C(C)C)C(C)C (stereo not drawn) | -1.85% | -9.2% | -12.9% | -1% | 8.45% | -26.5% |
| O=C(c1cccs1)N(C(=S)N1CCN(c2ccccc2)CC1)C1CCCCC1 | -0.45% | -5.9% | -8% | 13.4% | -26.8% | -10.4% |
| CC(OC(C)(C)C)C(NC(=O)C(CCCCNC(=O)OC(C)(C)C)NC(=O)C(Cc1c[nH]c2ccccc12)NC(=O)C(Cc1ccccc1)NC(=O)OCc1ccccc1)C(=O)NC(Cc1ccccc1)C(=O)O (stereo not drawn) (Cbz-FWK(Boc)T(tBu)F-OH; configuration not given here) | -10.3% | -16.6% | -24.2% | 24.4% | 1.3% | -19.4% |
| CC(=O)NC1C(OCc2ccccc2)OC(CO)C(O)C1OCC(=O)NC(C)C(=O)NC(CCC(=O)NCCCCCNc1c2ccccc2nc2cccc([N+](=O)[O-])c12)C(N)=O (stereo not drawn) | 78.8% (active) | 87.3% (active) | 79% (active) | 78.8% (active) | 53.5% | 89% (active) |
